{"source": "PubChem BioAssay AID488908", "about": "(National Center for Advancing Translational Sciences (NCATS), 2010)", "note": "Values joined by “and” are separate entries in the source; they are usually repeats but may differ in a detail not shown here. Equal entries are not always repeated. Results filed as inconclusive are left out. Where a call stands in place of a potency, no number is given. Active and inactive are the calls of the source. The call rests on the fitted dose curve; in most records, active means well fitted inhibition curve with a large enough effect; inconclusive means small, poorly fitted or top-dose-only effect; inactive means flat fitted curve, though single readings scatter.", "data": [{"assay": "Secondary Assay for lipid storage modulators: Cytotoxcity for probe SAR", "settings": "Drosophila S3 cells viability, CellTiter-Glo luminescence, 24 h, with oleic acid added (1 µL, 400 µM); series mostly up to 46.1 µM", "how_it_was_run": "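Drosophila S3 embryonic cells, 5,000/well, exposed to compound at several concentrations with 400 uM oleic acid stock added, 24 h at 24 degrees C; viability by CellTiter-Glo luminescence.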", "values": [{"smiles": "O=C(NCCc1ccc(O)c(O)c1)c1cc2sccc2[nH]1", "Potency": "inactive"}, {"smiles": "COc1cc(NC(=S)N2CCN(c3ccccn3)CC2)c(OC)cc1Cl", "Potency": "inactive"}, {"smiles": "CN(C)CC(=O)NC1CCCc2c1cnn2-c1ccc(F)cc1F", "note": "(centres undefined)", "Potency": "inactive"}, {"smiles": "O=C(NC1CCCc2c1cnn2-c1cc(F)cc(F)c1)c1cccc2nccnc12", "note": "(centres undefined)", "Potency": "inactive"}, {"smiles": "O=C(Cc1cccs1)Nc1nc(-c2ccc3c(c2)CCC3)cs1", "Potency": "inactive"}, {"smiles": "C[C@@H](NCCCc1cccc(C(F)(F)F)c1)c1cccc2ccccc12", "Potency": "28.1 µM (active)"}, {"smiles": "Cc1cc(NC(=O)Nc2ccc(N(C)C)cc2)c2cc(F)cc(F)c2n1", "Potency": "12.5 µM (active)"}, {"smiles": "O=C(O)c1cccc(-c2noc(-c3ccccc3F)n2)c1", "Potency": "inactive"}, {"smiles": "CCOc1ccc(CCNC(=O)c2ccccn2)cc1OCC", "Potency": "inactive"}, {"smiles": "CCn1c(C(=O)NCCc2ccc(OC)c(OC)c2)cc2sccc21", "Potency": "inactive"}, {"smiles": "CCOC(=O)C1CCN(C(=O)C2(NC(=O)Nc3ccccc3Cl)CCCCC2)CC1", "Potency": "inactive"}, {"smiles": "Cc1ccc(-c2cnc(SCC(=O)Nc3nc(C)cs3)n2Cc2ccco2)cc1", "Potency": "inactive"}, {"smiles": "O=C(NC1CCCc2c1cnn2-c1ccc(F)cc1F)c1ccccn1", "note": "(centres undefined)", "Potency": "9.96 µM (active) and 8.88 µM (active)"}, {"smiles": "O=C(O)CCc1ccc(NCc2cccc(Oc3ccccc3)c2)cc1", "Potency": "inactive"}, {"smiles": "CCOc1ccc(CCNC(=O)c2cc3sccc3n2Cc2ccc(-n3cncn3)cc2)cc1OCC", "Potency": "inactive"}, {"smiles": "CCOc1ccc(CCNC(=O)c2csc(Br)n2)cc1OCC", "Potency": "inactive"}, {"smiles": "O=C(NC1CCCc2c1cnn2-c1ccc(F)cc1F)C1CCCCN1", "note": "(centres undefined)", "Potency": "inactive"}, {"smiles": "O=C(NC1CCCc2c1cnn2-c1ccc(F)cc1F)c1cccc(F)c1F", "note": "(centres undefined)", "Potency": "14.1 µM (active)"}, {"smiles": "COc1ccc(NC(=S)N2CCN(c3cccc(Cl)c3)CC2)c(OC)c1", "Potency": "inactive"}, {"smiles": "CCOC(=O)C1CCN(C(C)C(=O)NC(=O)NC2CCCCC2)CC1", "note": "(centres undefined)", "Potency": "inactive"}, {"smiles": "O=C(NC1CCCCC1)NC1(C(=O)N2CCCC2)CCCCC1", "Potency": "inactive"}, {"smiles": "CCOc1ccc(CCNC(=O)c2ccc(N3N=C(C)CC3=O)cc2)cc1OCC", "Potency": "inactive"}, {"smiles": "O=C(NCCc1ccc2c(c1)OCO2)c1cc2sccc2n1Cc1ccccc1", "Potency": "inactive"}, {"smiles": "COc1ccc(-c2csc(NC(=O)CSc3nnc(NC4CC4)s3)n2)cc1OC", "Potency": "inactive"}, {"smiles": "O=C(NC1CCCc2c1cnn2-c1ccc(F)cc1F)c1ccncc1", "note": "(centres undefined)", "Potency": "1.41 µM (active)"}, {"smiles": "Cc1cc(SCc2sc(-c3ccc(C(F)(F)F)cc3)nc2C)ccc1OCC(=O)O", "Potency": "inactive"}, {"smiles": "CCc1sc(NC(=O)Cc2cccs2)nc1-c1ccccc1", "Potency": "inactive"}, {"smiles": "O=C(Cc1cccs1)Nc1nc(-c2ccncc2)cs1", "Potency": "inactive"}, {"smiles": "O=C(NC1CCCc2c1cnn2-c1ccc(F)cc1F)c1cnccn1", "note": "(centres undefined)", "Potency": "3.97 µM (active)"}]}]}
